Reference: PubChem BioAssay AID864 (The Scripps Research Institute Molecular Screening Center, 2007)
The other results are listed elsewhere or left out. Values without a mark were called inactive. Cut-off read from the data, not from the text of the source: active = activation above about 8.4%; inactive = the rest.

Target: Galanin receptor type 2 (Homo sapiens) (UniProt O43603)
Assay: activators of human galanin receptor 2 – cell-based, confirmation (AID 864);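 note: 0% = buffer-only vehicle wells and 100% = full reference agonist response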
Conditions: GALR2-expressing cells, agonist activation; at 5.6 µM; hits give high values

Sequence of Galanin receptor type 2 (Homo sapiens) (O43603 whole entry, looked up): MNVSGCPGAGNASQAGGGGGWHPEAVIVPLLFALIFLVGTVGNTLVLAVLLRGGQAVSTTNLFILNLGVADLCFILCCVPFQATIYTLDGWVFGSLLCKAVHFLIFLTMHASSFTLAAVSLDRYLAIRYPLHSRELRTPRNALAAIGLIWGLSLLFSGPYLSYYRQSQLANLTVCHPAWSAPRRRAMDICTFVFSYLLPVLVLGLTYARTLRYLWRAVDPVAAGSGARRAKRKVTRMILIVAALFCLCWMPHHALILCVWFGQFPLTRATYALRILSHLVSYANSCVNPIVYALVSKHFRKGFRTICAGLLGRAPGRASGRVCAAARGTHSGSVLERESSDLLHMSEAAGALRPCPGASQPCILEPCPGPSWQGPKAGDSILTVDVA

**Q.** Which activation does the source give for `Cc1cccc(N2C(=O)NC(=O)/C(=C\c3cnn(-c4ccccc4)c3)C2=O)c1` here?
**A.** Its activation is -0.18%.
